Assay results reported in PubChem BioAssay (NCATS).
Records with an inconclusive call do not appear. A call without a number means that no potency is given here. The source made the active and inactive calls. Unless noted, the call rests on the fitted dose curve.

Key:
[1] = molecular target: Hexokinase-4 (Homo sapiens) + Glucokinase regulatory protein (Homo sapiens) (UniProt P35557+Q14397); assay: qHTS assay for inhibitors of recombinant human GCK-GKRP interaction: HTRF assay (AID 743207; active means well fitted curve in the direction sought with a large enough effect; an effect the other way counts as inactive or inconclusive)
Procedure, shortened: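 HTRF read-out (ex 320 nm; 615/665 nm emission) after 60 min RT equilibration of 5 nM GST-GCK, 5 nM FLAG-GKRP, 2 uM S6P, compound and anti-FLAG/anti-GST detection antibodies; signal normalized between DMSO wells with and without GCK.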

[2] = qHTS assay for measurement of the activity of small molecule inhibitors on Zika virus induced Caspase-3 activity in human astrocytoma cells (AID 1224859; active means well fitted curve in the direction sought with a large enough effect; an effect the other way counts as inactive or inconclusive)
Procedure, shortened: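 Readout is luminescence from Caspase-Glo 3/7 added after a 6 h ZIKV infection (2 FFU/cell) of compound-pretreated (1 h) SNB-19 cells; data expressed as % inhibition versus uninfected and infected wells.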

[3] = molecular target: Atrial natriuretic peptide receptor 1 (Homo sapiens) (UniProt P16066); assay: Natriuretic polypeptide receptor (hNpr1) antagonism - Pilot screen (AID 1347049);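 further: agonist-evoked cGMP luminescence read 20 min after hNppA addition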
Procedure, shortened: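 cGMP-sensor HEK293/hNpr1 cells, 1500/well, plated overnight at 37C. 2% GloSensor reagent, 2 h RT. Compound (23 nL pin transfer) 30 min RT, baseline luminescence pre-read. 0.1 nM hNppA, 20 min RT, post-read.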

[4] = molecular target: Atrial natriuretic peptide receptor 2 (Homo sapiens) (UniProt P20594); assay: Natriuretic polypeptide receptor (hNpr2) antagonism - Pilot subtype selectivity assay (AID 1347050)
Procedure, shortened: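 Luminescence from a genetically encoded cGMP luciferase biosensor in hNpr2-expressing HEK293 cells is read before and 20 min after adding 1 nM hNppC. Test compounds, in interplate 1:5 titrations, are added 30-50 min ahead of the agonist.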

[5] = qHTS Assay for Identifying Gametocytocidal Compounds (AID 743244; active means well fitted curve in the direction sought with a large enough effect; an effect the other way counts as inactive or inconclusive;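 further: actives lower the fluorescent signal which means gametocytes are killed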); settings: P. falciparum 3D7 stage III-V gametocytes, alamarBlue, 72 h; max response: stronger effect = lower value
Procedure, shortened: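 A resazurin-based viability read-out was applied to mature P. falciparum gametocytes: 72 h compound treatment, then 24 h dye incubation, with falling fluorescence signalling gametocytocidal effect.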

[6] = P-glycoprotein substrates identified in KB-8-5-11 adenocarcinoma cell line, qHTS therapeutic library screen (AID 1346987; active means well fitted curve in the direction sought with a large enough effect; an effect the other way counts as inactive or inconclusive; further: nearly all actives have a fitted effect of over 65% in size)
Procedure, shortened: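 Luminescence from CellTiter-Glo, read 5 min after addition, quantified survival of KB-8-5-11 (P-gp-overexpressing) cells exposed to compounds for 72 h. AC50 was derived from concentration-response curves.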

[7] = Natriuretic polypeptide receptor (hNpr1) antagonism - Pilot counterscreen GloSensor control cell line (AID 1347045)
Procedure, shortened: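 Cells were first seeded and incubated overnight at 37C, then loaded with 2% GloSensor substrate for 2 h. Compounds were added for 30 min at room temperature, followed by a baseline read, 50 uM SNP and a final read after 20 min.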

[8] = NS1 protein of Zika virus - qHTS assay to identify small molecule inhibitors in human HEK 293 cells (AID 1347053; active means well fitted curve in the direction sought with a large enough effect; an effect the other way counts as inactive or inconclusive; further: nearly all actives have a fitted effect of over 55% in size)
Procedure, shortened: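 Readout was TR-FRET using paired anti-NS1 antibodies after 24 h infection of HEK 293 cells with ZIKV MR766 (MOI = 0.5). Compound preceded virus by 1 h; reduced signal reflects lower NS1 expression.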

[9] = qHTS profiling for inhibitors of Plasmodium falciparum (3D7) proliferation (AID 743322);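 further: infected erythrocytes exposed to compound for 72 h before lysis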; settings: P. falciparum 3D7 proliferation; at 28.7 µM (top of the series)
Procedure, shortened: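 Parasite DNA was quantified by SYBR Green I fluorescence (ex 485, em 535 nm) after overnight lysis in saponin/Triton buffer at room temperature. Cultures at 0.3% parasitemia and 2.5% hematocrit were first exposed to compound for 72 h at 37 C; signals were normalised to artemisinin (0.29 uM) and vehicle wells.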

[10] = qHTS profiling for inhibitors of Plasmodium falciparum (DD2) proliferation (AID 743323; call rule not given here); settings: lower = more inhibition; at 28.7 µM (top of the series)
Procedure, shortened: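 P. falciparum Dd2-infected erythrocytes (0.3% parasitemia, 2.5% hematocrit) exposed 72 h at 37 C, 5% CO2. Lysis with SYBR Green, overnight at room temperature, fluorescence 485/535 nm; normalized to 0.29 uM artemisinin and DMSO.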

[11] = qHTS profiling for inhibitors of Plasmodium falciparum (HB3) proliferation (AID 743324; active means well fitted curve in the direction sought with a large enough effect; an effect the other way counts as inactive or inconclusive); settings: Plasmodium falciparum HB3 blood-stage proliferation; at 28.7 µM (top of the series)
Procedure, shortened: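 SYBR Green fluorescence (485 ex/535 em) of lysed cultures, incubated overnight at room temperature in the dark, quantifies parasite DNA. Infected erythrocytes at 0.3% parasitemia and 2.5% hematocrit were exposed 72 h; values normalized to DMSO and 0.29 uM artemisinin controls.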

Atrial natriuretic peptide receptor 1 (Homo sapiens), sequence (P16066 whole entry, looked up): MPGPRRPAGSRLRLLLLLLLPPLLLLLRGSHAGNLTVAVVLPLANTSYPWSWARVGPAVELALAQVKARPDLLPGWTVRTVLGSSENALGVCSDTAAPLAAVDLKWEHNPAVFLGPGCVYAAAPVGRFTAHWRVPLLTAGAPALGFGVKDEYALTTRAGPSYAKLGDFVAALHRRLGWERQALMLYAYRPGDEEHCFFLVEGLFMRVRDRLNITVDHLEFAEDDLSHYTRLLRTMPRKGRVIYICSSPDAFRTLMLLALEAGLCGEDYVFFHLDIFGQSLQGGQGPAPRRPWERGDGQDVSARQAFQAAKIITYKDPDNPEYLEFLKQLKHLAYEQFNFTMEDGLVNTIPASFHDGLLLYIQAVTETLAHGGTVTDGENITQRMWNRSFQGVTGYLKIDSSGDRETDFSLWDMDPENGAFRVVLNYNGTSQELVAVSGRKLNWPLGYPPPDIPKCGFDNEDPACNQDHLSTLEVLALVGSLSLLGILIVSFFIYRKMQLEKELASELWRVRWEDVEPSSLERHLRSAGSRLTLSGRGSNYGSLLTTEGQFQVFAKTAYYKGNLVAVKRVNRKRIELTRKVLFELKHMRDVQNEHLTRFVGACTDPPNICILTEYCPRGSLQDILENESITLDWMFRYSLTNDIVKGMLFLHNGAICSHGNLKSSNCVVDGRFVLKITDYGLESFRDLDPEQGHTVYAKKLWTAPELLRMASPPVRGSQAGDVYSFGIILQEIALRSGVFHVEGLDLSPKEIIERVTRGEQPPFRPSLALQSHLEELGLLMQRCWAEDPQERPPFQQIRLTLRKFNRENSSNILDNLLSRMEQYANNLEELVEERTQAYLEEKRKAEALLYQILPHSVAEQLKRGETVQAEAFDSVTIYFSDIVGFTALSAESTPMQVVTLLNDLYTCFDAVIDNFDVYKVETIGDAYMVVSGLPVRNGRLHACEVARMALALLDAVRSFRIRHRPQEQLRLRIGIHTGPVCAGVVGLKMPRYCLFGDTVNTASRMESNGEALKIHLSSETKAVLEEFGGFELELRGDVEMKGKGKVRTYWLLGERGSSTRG
Hexokinase-4 (Homo sapiens) + Glucokinase regulatory protein (Homo sapiens), sequence (P35557 whole entry, looked up): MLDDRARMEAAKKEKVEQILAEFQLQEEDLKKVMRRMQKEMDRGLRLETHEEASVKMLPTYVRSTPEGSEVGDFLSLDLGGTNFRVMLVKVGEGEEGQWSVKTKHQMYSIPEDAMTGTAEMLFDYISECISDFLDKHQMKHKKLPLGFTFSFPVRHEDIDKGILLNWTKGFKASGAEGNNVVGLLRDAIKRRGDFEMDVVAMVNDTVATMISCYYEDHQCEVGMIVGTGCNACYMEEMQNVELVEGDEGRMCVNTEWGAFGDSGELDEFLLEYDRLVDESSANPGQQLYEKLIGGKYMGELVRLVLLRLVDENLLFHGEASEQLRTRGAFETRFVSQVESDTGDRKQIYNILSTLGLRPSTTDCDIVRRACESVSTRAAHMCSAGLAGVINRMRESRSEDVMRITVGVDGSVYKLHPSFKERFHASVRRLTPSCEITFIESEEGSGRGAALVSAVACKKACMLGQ
Hexokinase-4 (Homo sapiens) + Glucokinase regulatory protein (Homo sapiens), sequence (Q14397 whole entry, looked up): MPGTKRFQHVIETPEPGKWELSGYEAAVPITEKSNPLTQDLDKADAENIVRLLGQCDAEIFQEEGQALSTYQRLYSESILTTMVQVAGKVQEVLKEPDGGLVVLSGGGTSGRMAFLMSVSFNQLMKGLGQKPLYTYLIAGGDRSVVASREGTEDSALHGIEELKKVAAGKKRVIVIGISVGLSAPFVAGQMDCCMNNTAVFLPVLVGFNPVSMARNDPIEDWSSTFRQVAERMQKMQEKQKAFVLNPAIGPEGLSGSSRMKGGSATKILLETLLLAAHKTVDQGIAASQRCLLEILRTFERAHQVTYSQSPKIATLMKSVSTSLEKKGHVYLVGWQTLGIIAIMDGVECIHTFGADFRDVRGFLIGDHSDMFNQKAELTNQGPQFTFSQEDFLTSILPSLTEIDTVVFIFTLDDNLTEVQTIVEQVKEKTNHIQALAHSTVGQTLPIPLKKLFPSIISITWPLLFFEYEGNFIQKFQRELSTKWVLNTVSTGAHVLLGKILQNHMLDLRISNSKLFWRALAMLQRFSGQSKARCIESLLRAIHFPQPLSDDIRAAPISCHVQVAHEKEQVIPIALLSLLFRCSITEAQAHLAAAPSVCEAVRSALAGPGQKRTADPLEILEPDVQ
Atrial natriuretic peptide receptor 2 (Homo sapiens), sequence (P20594 whole entry, looked up): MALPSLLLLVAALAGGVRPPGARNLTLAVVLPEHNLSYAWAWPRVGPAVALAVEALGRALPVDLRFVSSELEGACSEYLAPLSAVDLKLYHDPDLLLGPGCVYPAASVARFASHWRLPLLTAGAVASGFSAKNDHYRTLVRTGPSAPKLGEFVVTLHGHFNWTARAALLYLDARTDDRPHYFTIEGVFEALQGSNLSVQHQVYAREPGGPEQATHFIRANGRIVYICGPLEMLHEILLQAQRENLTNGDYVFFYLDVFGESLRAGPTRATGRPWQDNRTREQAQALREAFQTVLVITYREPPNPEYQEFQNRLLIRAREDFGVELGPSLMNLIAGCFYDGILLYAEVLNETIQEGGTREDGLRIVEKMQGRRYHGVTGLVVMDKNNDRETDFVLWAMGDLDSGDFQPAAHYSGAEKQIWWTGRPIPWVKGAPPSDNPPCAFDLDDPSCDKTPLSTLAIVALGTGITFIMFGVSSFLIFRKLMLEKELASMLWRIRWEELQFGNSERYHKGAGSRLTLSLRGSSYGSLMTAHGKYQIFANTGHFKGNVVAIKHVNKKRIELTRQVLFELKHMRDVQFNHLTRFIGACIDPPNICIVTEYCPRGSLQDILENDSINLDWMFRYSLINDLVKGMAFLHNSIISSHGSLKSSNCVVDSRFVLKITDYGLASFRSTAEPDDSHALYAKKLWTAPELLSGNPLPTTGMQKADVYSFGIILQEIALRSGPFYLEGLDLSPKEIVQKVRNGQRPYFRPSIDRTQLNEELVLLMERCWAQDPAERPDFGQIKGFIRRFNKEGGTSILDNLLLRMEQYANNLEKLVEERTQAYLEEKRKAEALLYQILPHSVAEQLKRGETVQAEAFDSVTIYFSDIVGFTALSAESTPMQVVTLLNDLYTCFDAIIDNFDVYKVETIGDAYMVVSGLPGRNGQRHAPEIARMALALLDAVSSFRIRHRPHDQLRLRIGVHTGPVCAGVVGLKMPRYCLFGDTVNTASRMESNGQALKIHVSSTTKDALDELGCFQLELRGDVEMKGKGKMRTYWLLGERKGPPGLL

C=CCN1CCc2cccc3c2[C@H]1Cc1ccc(O)c(O)c1-3
outcome [1]: inactive | outcome [2]: inactive | Potency [3]: inactive | Potency [4]: inactive

C[C@@H]1[C@@H]2Cc3ccc(O)cc3[C@@]1(C)CCN2CC1CC1
max response [5]: 29.7% (inactive) | outcome [2]: inactive | Potency [6]: inactive | Potency [7]: inactive | Potency [3]: inactive | Potency [4]: inactive

CC(C)(O)[C@@H]1C2OC(=O)[C@@H]1[C@]1(O)C[C@H]3O[C@]34C(=O)O[C@H]2[C@]14C (tested in a mixture with another compound)
outcome [1]: inactive | outcome [2]: inactive | Potency [7]: inactive | Potency [3]: inactive | Potency [4]: inactive | outcome [8]: inactive

C[N+](C)(C)CC#CCOC(=O)Nc1cccc(Cl)c1
max response [5]: 12.7% (inactive) | outcome [2]: inactive | Potency [7]: inactive | Potency [4]: inactive | outcome [8]: inactive

NC(Cc1ccc(N(CCCl)CCCl)cc1)C(=O)O (stereo unspecified)
outcome [1]: inactive | max response [5]: 8.23% (inactive) | remaining parasite growth % (stronger effect = lower value) [9]: 34.1% | activity, percent of control [10]: 18.8% | remaining proliferation (% of control), lower = more inhibition [11]: 9.39% | outcome [2]: inactive | Potency [7]: inactive | Potency [3]: inactive | Potency [4]: inactive

COc1ccc2c(c1)[C@@]13CCCC[C@H]1[C@@H](C2)NCC3
outcome [2]: inactive | Potency [7]: inactive | Potency [3]: inactive | Potency [4]: inactive

CCN(CCCl)Cc1ccccc1Br
outcome [1]: inactive | max response [5]: -1.83% (inactive) | outcome [2]: inactive | Potency [7]: inactive | Potency [3]: inactive | Potency [4]: inactive

CCCN(CCC)CCc1c[nH]c2ccc(C(N)=O)cc12
outcome [1]: inactive | outcome [2]: inactive | Potency [7]: inactive | Potency [3]: inactive | Potency [4]: inactive

N[C@@H](Cn1ccc(=O)[nH]c1=O)C(=O)O
outcome [2]: inactive | Potency [7]: inactive | Potency [3]: inactive | Potency [4]: inactive

COc1cc(CC(C)N)c(OC)cc1I (stereo unspecified)
max response [5]: 3.52% (inactive) | outcome [2]: inactive | Potency [7]: inactive | Potency [4]: inactive

CN(N=O)c1cc(O)ccc1O
outcome [2]: inactive | Potency [3]: inactive | outcome [8]: inactive
